Where a chain is given by its changes, count along the chain named.
Columns and labels:
Assay in all cases: PBM; 200 nM protein, PBS
Details in all cases: dsDNA, one strand shown
[1] = target: T1, SIX6 (Homo sapiens, UniProt O95475 114-200, L167I)
T1 sequence: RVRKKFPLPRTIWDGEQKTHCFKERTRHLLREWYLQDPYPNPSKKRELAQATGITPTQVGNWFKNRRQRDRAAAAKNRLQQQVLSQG

[2] = target: T2, SIX6 (Homo sapiens, UniProt O95475 114-200, L143V)
T2 sequence: T1 sequence with L30V, I54L

[3] = target: T3, SIX6 (Homo sapiens, UniProt O95475 114-200, H141N)
T3 sequence: T1 sequence with H28N, I54L

[4] = target: T4, SIX6 (Homo sapiens, UniProt O95475 114-200, T165P)
T4 sequence: T1 sequence with T52P, I54L

[5] = target: T5, SIX6 (Homo sapiens, UniProt O95475 114-200, L167M)
T5 sequence: T1 sequence with I54M

[6] = target: T6, SIX6 (Homo sapiens, UniProt O95475 114-200, L143M)
T6 sequence: T1 sequence with L30M, I54L

[7] = target: T7, SIX6 (Homo sapiens, UniProt O95475 114-200, L143I)
T7 sequence: T1 sequence with L30I, I54L

[8] = target: T8, SIX6 (Homo sapiens, UniProt O95475 114-200, T165G)
T8 sequence: T1 sequence with T52G, I54L

[9] = target: T9, SIX6 (Homo sapiens, UniProt O95475 114-200, T139Q)
T9 sequence: T1 sequence with T26Q, I54L

[10] = target: T10, SIX6 (Homo sapiens, UniProt O95475 114-200, T165A)
T10 sequence: T1 sequence with T52A, I54L

[11] = target: T11, SIX6 (Homo sapiens, UniProt O95475 114-200, L167V)
T11 sequence: T1 sequence with I54V

[12] = target: T12, SIX6 (Homo sapiens, UniProt O95475 114-200)
T12 sequence: T1 sequence with I54L

[13] = target: T13, SIX6 (Homo sapiens, UniProt O95475 114-200, T165I)
T13 sequence: T1 sequence with T52I, I54L

[14] = target: NKX3-2 (Homo sapiens, UniProt P78367 192-278, P234S)
[15] = target: NKX3-2 (Homo sapiens, UniProt P78367 192-278)
NKX3-2 (Homo sapiens, UniProt P78367 192-278), sequence (P78367 192-278): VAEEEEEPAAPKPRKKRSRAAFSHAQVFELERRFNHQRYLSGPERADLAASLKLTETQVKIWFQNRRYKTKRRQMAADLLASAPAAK

NKX3-2 (Homo sapiens, UniProt P78367 192-278, P234S), sequence (P78367 192-278 P234S): as the sequence (P78367 192-278) above, with P43S counted along it

Sequence	binding signal [1]	binding signal [2]	binding signal [3]	binding signal [4]	binding signal [5]	binding signal [6]	binding signal [7]	binding signal [8]	binding signal [9]	binding signal [10]	binding signal [11]	binding signal [12]	binding signal [13]	binding signal [14]	binding signal [15]
GTATCAAA	11.4 upbm affinity estimate (log intensity, higher = more binding, comparable within an allelic series)	10.5 upbm affinity estimate (log intensity, higher = more binding, comparable within an allelic series)	11.4 upbm affinity estimate (log intensity, higher = more binding, comparable within an allelic series)	9.91 upbm affinity estimate (log intensity, higher = more binding, comparable within an allelic series)	10.8 upbm affinity estimate (log intensity, higher = more binding, comparable within an allelic series)	11.2 upbm affinity estimate (log intensity, higher = more binding, comparable within an allelic series)	10.4 upbm affinity estimate (log intensity, higher = more binding, comparable within an allelic series)	11.3 upbm affinity estimate (log intensity, higher = more binding, comparable within an allelic series)	11.2 upbm affinity estimate (log intensity, higher = more binding, comparable within an allelic series)	11.4 upbm affinity estimate (log intensity, higher = more binding, comparable within an allelic series)	11.2 upbm affinity estimate (log intensity, higher = more binding, comparable within an allelic series)	11.2 upbm affinity estimate (log intensity, higher = more binding, comparable within an allelic series)	11.2 upbm affinity estimate (log intensity, higher = more binding, comparable within an allelic series)		
AGCGGTGG	8.97 upbm affinity estimate (log intensity, higher = more binding, comparable within an allelic series)	8.89 upbm affinity estimate (log intensity, higher = more binding, comparable within an allelic series)	8.96 upbm affinity estimate (log intensity, higher = more binding, comparable within an allelic series)	8.97 upbm affinity estimate (log intensity, higher = more binding, comparable within an allelic series)	8.93 upbm affinity estimate (log intensity, higher = more binding, comparable within an allelic series)	9.05 upbm affinity estimate (log intensity, higher = more binding, comparable within an allelic series)	9 upbm affinity estimate (log intensity, higher = more binding, comparable within an allelic series)	8.94 upbm affinity estimate (log intensity, higher = more binding, comparable within an allelic series)	9.04 upbm affinity estimate (log intensity, higher = more binding, comparable within an allelic series)	8.98 upbm affinity estimate (log intensity, higher = more binding, comparable within an allelic series)	8.84 upbm affinity estimate (log intensity, higher = more binding, comparable within an allelic series)	9.06 upbm affinity estimate (log intensity, higher = more binding, comparable within an allelic series)	8.95 upbm affinity estimate (log intensity, higher = more binding, comparable within an allelic series)		
CTGGCGCC	8.88 upbm affinity estimate (log intensity, higher = more binding, comparable within an allelic series)	8.96 upbm affinity estimate (log intensity, higher = more binding, comparable within an allelic series)	8.82 upbm affinity estimate (log intensity, higher = more binding, comparable within an allelic series)	9.1 upbm affinity estimate (log intensity, higher = more binding, comparable within an allelic series)	8.85 upbm affinity estimate (log intensity, higher = more binding, comparable within an allelic series)	8.93 upbm affinity estimate (log intensity, higher = more binding, comparable within an allelic series)	8.9 upbm affinity estimate (log intensity, higher = more binding, comparable within an allelic series)	8.9 upbm affinity estimate (log intensity, higher = more binding, comparable within an allelic series)	8.85 upbm affinity estimate (log intensity, higher = more binding, comparable within an allelic series)	8.87 upbm affinity estimate (log intensity, higher = more binding, comparable within an allelic series)	8.8 upbm affinity estimate (log intensity, higher = more binding, comparable within an allelic series)	8.82 upbm affinity estimate (log intensity, higher = more binding, comparable within an allelic series)	8.87 upbm affinity estimate (log intensity, higher = more binding, comparable within an allelic series)	10.6 upbm affinity estimate (log intensity, higher = more binding, comparable within an allelic series)	10.5 upbm affinity estimate (log intensity, higher = more binding, comparable within an allelic series)
GCTGTCCC	8.84 upbm affinity estimate (log intensity, higher = more binding, comparable within an allelic series)	8.8 upbm affinity estimate (log intensity, higher = more binding, comparable within an allelic series)	8.82 upbm affinity estimate (log intensity, higher = more binding, comparable within an allelic series)	9.07 upbm affinity estimate (log intensity, higher = more binding, comparable within an allelic series)	8.79 upbm affinity estimate (log intensity, higher = more binding, comparable within an allelic series)	8.89 upbm affinity estimate (log intensity, higher = more binding, comparable within an allelic series)	8.88 upbm affinity estimate (log intensity, higher = more binding, comparable within an allelic series)	8.98 upbm affinity estimate (log intensity, higher = more binding, comparable within an allelic series)	9.06 upbm affinity estimate (log intensity, higher = more binding, comparable within an allelic series)	8.87 upbm affinity estimate (log intensity, higher = more binding, comparable within an allelic series)	9.03 upbm affinity estimate (log intensity, higher = more binding, comparable within an allelic series)	8.86 upbm affinity estimate (log intensity, higher = more binding, comparable within an allelic series)	8.9 upbm affinity estimate (log intensity, higher = more binding, comparable within an allelic series)		
AGTATCAT	11.5 upbm affinity estimate (log intensity, higher = more binding, comparable within an allelic series)	10.5 upbm affinity estimate (log intensity, higher = more binding, comparable within an allelic series)	11.5 upbm affinity estimate (log intensity, higher = more binding, comparable within an allelic series)	9.89 upbm affinity estimate (log intensity, higher = more binding, comparable within an allelic series)	10.9 upbm affinity estimate (log intensity, higher = more binding, comparable within an allelic series)	11 upbm affinity estimate (log intensity, higher = more binding, comparable within an allelic series)	10.6 upbm affinity estimate (log intensity, higher = more binding, comparable within an allelic series)	11.5 upbm affinity estimate (log intensity, higher = more binding, comparable within an allelic series)	11.4 upbm affinity estimate (log intensity, higher = more binding, comparable within an allelic series)	11.4 upbm affinity estimate (log intensity, higher = more binding, comparable within an allelic series)	11.3 upbm affinity estimate (log intensity, higher = more binding, comparable within an allelic series)	11.2 upbm affinity estimate (log intensity, higher = more binding, comparable within an allelic series)	11.2 upbm affinity estimate (log intensity, higher = more binding, comparable within an allelic series)		
AGTGTATC	11 upbm affinity estimate (log intensity, higher = more binding, comparable within an allelic series)	10.3 upbm affinity estimate (log intensity, higher = more binding, comparable within an allelic series)	11 upbm affinity estimate (log intensity, higher = more binding, comparable within an allelic series)	9.91 upbm affinity estimate (log intensity, higher = more binding, comparable within an allelic series)	10.7 upbm affinity estimate (log intensity, higher = more binding, comparable within an allelic series)	11 upbm affinity estimate (log intensity, higher = more binding, comparable within an allelic series)	10.4 upbm affinity estimate (log intensity, higher = more binding, comparable within an allelic series)	11.1 upbm affinity estimate (log intensity, higher = more binding, comparable within an allelic series)	11.3 upbm affinity estimate (log intensity, higher = more binding, comparable within an allelic series)	11 upbm affinity estimate (log intensity, higher = more binding, comparable within an allelic series)	10.8 upbm affinity estimate (log intensity, higher = more binding, comparable within an allelic series)	11 upbm affinity estimate (log intensity, higher = more binding, comparable within an allelic series)	10.9 upbm affinity estimate (log intensity, higher = more binding, comparable within an allelic series)		

Reference: PMC11006913
